Test [1] in a line: NCI Yeast Anticancer Drug Screen. Data for the rad50 strain (AID 155).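 Note: 0% = growth of vehicle-only cultures of the same strain.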 The settings on record: S. cerevisiae rad50 strain growth inhibition; at 50.0 µM; active compounds read high. A digest of the protocol:
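Compounds were tested on a yeast strain with an engineered DNA damage repair alteration; the reported value is growth inhibition normalised to vehicle treatment.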

Test [2] in a line: NCI Yeast Anticancer Drug Screen. Data for the mec2-1 strain (AID 157). The settings on record: S. cerevisiae mec2-1 strain, at 50.0 µM, active compounds read high. Summed up:
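Vehicle-treated cultures served as reference for growth inhibition of compound-exposed mec2-1 yeast.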

The nature of test [3]: NCI Yeast Anticancer Drug Screen. Data for the sgs1 mgt1 strain (AID 161).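 Note: 0% = growth of cultures given vehicle only.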 The settings on record: S. cerevisiae sgs1 mgt1 strain, at 50.0 µM, active compounds read high. A digest of the protocol: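 Test agents were incubated with a DNA-repair-mutant yeast strain. Growth was then read and compared against vehicle-treated controls.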
A short description of test [4]: NCI Yeast Anticancer Drug Screen. Data for the cln2 rad14 strain (AID 165).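 Note: 0% = growth equal to vehicle treated cultures.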 The settings on record: S. cerevisiae cln2 rad14 strain, at 50.0 µM, active compounds read high. A digest of the protocol: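 Each compound was tested on cln2 rad14 yeast. Inhibition of growth was calculated against vehicle-exposed controls.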
Test [5] in a line: NCI Yeast Anticancer Drug Screen. Data for the bub3 strain (AID 167). The settings on record: S. cerevisiae bub3 mutant strain, at 50.0 µM, active compounds read high. A digest of the protocol: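 Growth of a checkpoint-deficient yeast mutant is measured after compound exposure. Values represent inhibition relative to vehicle.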
A short description of test [6]: NCI Yeast Anticancer Drug Screen. Data for the mlh1 rad18 strain (AID 175). The settings on record: S. cerevisiae mlh1 rad18 strain growth inhibition; at 50.0 µM; active compounds read high. A digest of the protocol: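 Vehicle-treated cultures served as the reference for growth inhibition in a yeast strain carrying DNA damage repair alterations exposed to each compound.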

The panel holds about 79,000 compounds, 15% with a hit somewhere; the sample as a whole holds those more often. Values without a mark were called inactive. Calls of active or inactive are those of the source. Cut-off read from the data, not from the text of the source: active = growth inhibition above about 70%; inactive = the rest.

For the compound `CC1(C)C2CCC1(CS(=O)(=O)O)C(=O)C2` (centres undefined), the growth inhibition in test [1] is -14%; in test [2], -6.6%; in test [3], -12.4%; in test [4], -58.4%; in test [5] it was -4.65%; in test [6], -1.2%.

In the case of `Cc1ccc(/C=N/Nc2nc3ccccc3s2)s1`, the growth inhibition was -24.5% in test [1]; -4% in test [2]; -9.55% in test [3]; 0.7% in test [4]; -12.1% in test [5]; -11.2% in test [6].

As to `CNC(=S)/C(=N\Nc1nc[nH]c1C(N)=O)C(N)=S`, the growth inhibition is -3.7% in test [1]; 7.85% in test [2]; 38.5% in test [3]; -0.8% in test [4]; 15.1% in test [5]; 21.1% in test [6].

Turning to `CC1C2(C)OC(=N)C(C#N)(C(c3cccc([N+](=O)[O-])c3)O2)C1(C#N)C#N` (centres undefined), the growth inhibition in test [1] was 8.15%; in test [2], 1.55%; in test [3], -13.6%; in test [4], 0.15%; in test [5] it was -10.4%; in test [6] it was -9.1%.

For the compound `COc1ccc(C)cc1NC(=S)C#N`, the growth inhibition in test [1] was 12.6%; in test [2] it was -1.2%; in test [3], -0.15%; in test [4], -18.6%; in test [5], 1.3%; in test [6], -44.9%.

Regarding `CN(C)c1ccc(/C=N/n2c(-c3ccccc3)nc3ccccc3c2=O)cc1`, the growth inhibition in test [1] is 14.3%; in test [2], 14.2%; in test [3] it was 43.8%; in test [4] it was 13.4%; in test [5], 50.8%; in test [6], -41%.

`O=C1c2c(O)cc(O)cc2OC(c2ccc(O)c(O)c2)C1O` (centres undefined): the growth inhibition in test [1] is 9.55%; in test [2], -23.6%; in test [3] it was 11.2%; in test [4], -0.65%; in test [5], -9.05%; in test [6], -18.7%.

`COC(=O)c1cnn2c1n[n+]([O-])c1ccccc12`: the growth inhibition is -36.3% in test [1]; -36% in test [2]; -33.1% in test [3]; 15.9% in test [4]; -37% in test [5]; -8% in test [6].

As to `C/C=C1\NC(=O)[C@H]2CSSCCC=C[C@H](CC(=O)N[C@H](C(C)C)C(=O)N2)OC(=O)[C@H](C(C)C)NC1=O`, the growth inhibition is 26.1% in test [1]; 35.4% in test [2]; 26.1% in test [3]; 51.6% in test [4]; 58.4% in test [5]; 33.5% in test [6].

As to `Cc1cc(N(CCC#N)CCC#N)ccc1/C=N/NC(=O)c1cc(Cl)ccc1O`, the growth inhibition in test [1] is -1.8%; in test [2], -18.3%; in test [3], -40.8%; in test [4] it was -9.2%; in test [5], -23.7%; in test [6] it was -32%.

As to `O=C1NC(N/N=C\c2ccccc2)=N/C1=C/c1ccc(Cl)cc1`, the growth inhibition in test [1] is 22.6%; in test [2], 0.75%; in test [3] it was 11.7%; in test [4], 17.8%; in test [5], 16.7%; in test [6], -1.85%.

Consider `CO/C(N)=C(\C#N)N=Cc1ccc2ccccc2c1`, for which the growth inhibition in test [1] is 30.9%; in test [2], 14.3%; in test [3], 13.6%; in test [4], 19.1%; in test [5], 16.7%; in test [6], 40.5%.

On to `CCC/C(Cl)=N/OC(=O)Nc1cccc(F)c1`, for which the growth inhibition is -2.75% in test [1]; -6.9% in test [2]; 90.8% (active) in test [3]; 16.6% in test [4]; 45% in test [5]; 41.5% in test [6].

On to `COC(=O)C(=O)C(C(=O)C(=O)Nc1ccccc1C(C)=O)c1nc2ccc(C(=O)c3ccccc3)cc2[nH]c1=O` (centres undefined), for which the growth inhibition in test [1] is 25.9%; in test [2] it was -6.6%; in test [3] it was 33.6%; in test [4], 28.6%; in test [5], 5.25%; in test [6] it was 24.5%.

With `NC1N=C(c2ccc(Cl)cc2)C2=C(N1)c1ccccc1CC2` (centres undefined), the growth inhibition in test [1] is -7.1%; in test [2], 0.9%; in test [3], -0.75%; in test [4], 8.05%; in test [5], 18.9%; in test [6], -50.7%.

For `Clc1c(Cl)c(Cl)c2nn(C3CCCO3)nc2c1Cl` (centres undefined), the growth inhibition in test [1] was 15.3%; in test [2] it was 3.2%; in test [3] it was -5.9%; in test [4] it was -17.1%; in test [5], 12.1%; in test [6] it was -45.6%.

With `CNC(=O)c1cccnc1`, the growth inhibition in test [1] is -5.35%; in test [2], -26%; in test [3], -20.6%; in test [4] it was 6.7%; in test [5], -12.2%; in test [6] it was -8.35%.

As to `Cc1ccc(NC(=O)/C(Cc2cc(=O)oc3cc(O)ccc23)=N\NC(C)(C)C)cc1C`, the growth inhibition in test [1] is -3.95%; in test [2], -10.3%; in test [3] it was -21.9%; in test [4], -33.9%; in test [5], -17.9%; in test [6] it was -3.5%.

In the case of `c1ccc(N(c2ccccc2)c2ccccc2)cc1`, the growth inhibition in test [1] was 5%; in test [2], -14.7%; in test [3], 1.9%; in test [4], 7.1%; in test [5], -10.4%; in test [6], 4.05%.

(Values after PubChem BioAssay (NCI).)
